Laboratory results published in patent US10344301, “Mutants of the bacteriophage lambda integrase” (AGENCY FOR SCIENCE, TECHNOLOGY AND RESEARCH).

T1: I43F C2 integrase (Bacteriophage lambda, UniProt P03700 SEQ:1-356, I43F)
T1 sequence: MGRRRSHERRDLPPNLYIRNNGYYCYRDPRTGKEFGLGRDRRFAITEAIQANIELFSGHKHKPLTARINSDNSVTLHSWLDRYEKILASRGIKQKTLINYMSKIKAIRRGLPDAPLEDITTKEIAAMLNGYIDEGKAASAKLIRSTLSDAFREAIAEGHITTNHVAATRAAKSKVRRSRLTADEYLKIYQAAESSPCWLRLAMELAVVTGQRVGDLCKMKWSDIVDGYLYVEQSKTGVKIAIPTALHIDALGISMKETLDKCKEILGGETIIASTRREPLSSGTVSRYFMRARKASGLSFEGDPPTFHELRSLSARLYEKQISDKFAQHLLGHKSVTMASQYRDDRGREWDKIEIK

B1: attB ; attP (dsDNA ; dsDNA)
DNA 1: CTGCTTTTTTATACTAACTTG
DNA 2: CAAGTTAGTATAAAAAAGCAG
DNA 3: CAGCTTTTTTATACTAAGTTG
DNA 4: CAACTTAGTATAAAAAAGCTG
B2: attH ; attPH (dsDNA ; dsDNA)
DNA 1: CTGCTTTCTTATACCAAGTGG
DNA 2: CCACTTGGTATAAGAAAGCAG
DNA 3: CAGCTTTCTTATACCAAGTTG
DNA 4: CAACTTGGTATAAGAAAGCTG
B3: attH4X ; attP4X (dsDNA ; dsDNA)
DNA 1: ACGCTTTATTTCATTAAGTTG
DNA 2: CAACTTAATGAAATAAAGCGT
DNA 3: CAGCTTTATTTCATTAAGTTG
DNA 4: CAACTTAATGAAATAAAGCTG

target: T1, I43F C2 integrase; assay: IVT; E319G removed from C3; details: tags: PURExpress IVT

Binding signal, ~3 fold reduced vs C3:
B1
B2
B3
